Values joined by “and” are separate entries in the source; they are usually repeats but may differ in a detail not shown here. Equal entries are not always repeated. Records with an inconclusive call do not appear. A call without a number means that no potency is given here. A number with no mark means an inactive call. Active and inactive are the calls of the source. Calls come from the whole dose curve; as a rule, active = well fitted curve in the direction sought with a large enough effect; inconclusive = small, poorly fitted or top-dose-only effect, or another doubt; inactive = no such curve, though single readings can be large; an effect the other way counts as inactive or inconclusive.
Experiments:
CRL-7250 [1] = assay: qHTS assay to identify novel small-molecules to repurpose for Merkel cell carcinoma treatment (AID 1296009); conditions: MCC and control cell lines, CellTiter-Glo viability, 72 h; series mostly up to 44.8 µM; note: nearly all actives have a fitted effect of over 60% in size
How it was run: (§1)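 72 hr, 37 degree celsius; NPC 8-pt / MIPE 11-pt dose response; compound pinned in DMSO; CellTiter-Glo, 10 min RT, luminescence; normalized to no-cell and DMSO controls.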

TAB109 = assay: qHTS profiling for inhibitors of Plasmodium falciparum proliferation (AID 504749); note: nearly all actives have a fitted effect of over 60% in size; conditions: P. falciparum in erythrocytes, SYBR Green DNA, 72 h; series mostly up to 28.7 µM
How it was run: (§2)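 Infected RBCs, 0.3% parasitemia/2.5% Hct final; cpd 72 h, 37 C, 5% CO2; lysis buffer with saponin/triton/SYBR Green I, o/n RT dark; FI 485/535; norm. to artemisinin (0.29 uM) and DMSO.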

TAB113 = assay: as above; conditions: P. falciparum in erythrocytes, SYBR Green DNA, 72 h; series mostly up to 28.7 µM
How it was run: as §2

TAB165 = assay: as above; conditions: P. falciparum in erythrocytes, SYBR Green DNA, 72 h; series mostly up to 28.7 µM
How it was run: as §2

W2 = assay: as above; conditions: P. falciparum in erythrocytes, SYBR Green DNA, 72 h; series mostly up to 28.7 µM
How it was run: as §2

CRL-7250 [2] = assay: Cytotoxic Profiling of Annotated Libraries Using Quantitative High-Throughput Screening (AID 1296008); conditions: Five cell lines viability, CellTiter-Glo ATP luminescence, 48-72 h; max response: hits give low values; note: nearly all actives have a fitted effect of over 60% in size
How it was run: (§3)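 Cytotoxicity was measured as CellTiter-Glo ATP luminescence, read after 10 min at room temperature. Compound treatment of the cells lasted 48 or 72 hr at 37 degrees Celsius in a qHTS format.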

HaCat = assay: as above; conditions: Five cell lines viability, CellTiter-Glo ATP luminescence, 48-72 h; max response: hits give low values
How it was run: as §3

KB-3-1 = assay: as above; conditions: Five cell lines viability, CellTiter-Glo ATP luminescence, 48-72 h; max response: hits give low values
How it was run: as §3

NIH3T3 [3] = assay: as above; conditions: Five cell lines viability, CellTiter-Glo ATP luminescence, 48-72 h; max response: hits give low values
How it was run: as §3

MCC-13 = assay: qHTS assay to identify novel small-molecules to repurpose for Merkel cell carcinoma treatment (AID 1296009); conditions: MCC and control cell lines, CellTiter-Glo viability, 72 h; series mostly up to 46 µM; note: nearly all actives have a fitted effect of over 60% in size
How it was run: as §1

MCC-26 = assay: as above; conditions: MCC and control cell lines, CellTiter-Glo viability, 72 h; series mostly up to 46 µM
How it was run: as §1

MKL-1 = assay: as above; conditions: MCC and control cell lines, CellTiter-Glo viability, 72 h; series mostly up to 46 µM
How it was run: as §1

MKL-2 = assay: as above; conditions: MCC and control cell lines, CellTiter-Glo viability, 72 h; series mostly up to 46 µM
How it was run: as §1

NIH3T3 [4] = assay: as above; conditions: MCC and control cell lines, CellTiter-Glo viability, 72 h
How it was run: as §1

UISO = assay: as above; conditions: MCC and control cell lines, CellTiter-Glo viability, 72 h; series mostly up to 46 µM
How it was run: as §1

WaGa = assay: as above; conditions: MCC and control cell lines, CellTiter-Glo viability, 72 h; series mostly up to 46 µM
How it was run: as §1

C33A = assay: Primary qHTS to identify gynecologic anti-cancer compounds using libraries of approved drugs and bioactive compounds (AID 1345084); conditions: Gynecologic cancer cell panel viability, ATPlite luminescence, 48 h; series mostly up to 57.5 µM; note: nearly all actives have a fitted effect of over 55% in size
How it was run: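 In this quantitative HTS, cell killing is estimated from loss of ATP-dependent luciferase light. Cells see five compound concentrations over a 48 h exposure.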

[5] = at 44.8 µM (top of the series) unless noted
Potency is the fitted concentration of half-maximal effect.

Question: How did the outcome (CRL-7250 [1]) turn out when `CC1=C(C(=O)O)N2C(=O)[C@@H](NC(=O)[C@H](N)c3ccc(O)cc3)[C@H]2SC1` was run?
Answer: inactive

Question: Which outcome (CRL-7250 [1]) does the source give for `Cc1ccc(S(=O)(=O)NC(=O)NN2CC3CCCC3C2)cc1` (configuration not stated) here?
Answer: inactive

Question: Which Potency (TAB109) does the source give for `CC(=O)[C@H]1CC[C@H]2[C@@H]3CC[C@H]4C[C@H](O)CC[C@]4(C)[C@H]3C(=O)C[C@]12C` here?
Answer: inactive

Question: What about the Potency (TAB113) of the same compound?
Answer: inactive

Question: What about the Potency (TAB165) of the same compound?
Answer: inactive

Question: What about the Potency (W2) of the same compound?
Answer: inactive

Question: And the max response (CRL-7250 [2])?
Answer: -2.84%

Question: What about the max response (HaCat) of the same compound?
Answer: 0.502%

Question: And the max response (KB-3-1)?
Answer: -4.21%

Question: And the outcome (NIH3T3 [3])?
Answer: inactive

Question: And the Potency (MCC-13)?
Answer: inactive

Question: And the Potency (MCC-26)?
Answer: inactive

Question: What about the Potency (MKL-1) of the same compound?
Answer: inactive

Question: And the Potency (MKL-2)?
Answer: inactive

Question: And the outcome (NIH3T3 [4]; [5])?
Answer: inactive

Question: What about the Potency (UISO) of the same compound?
Answer: inactive

Question: What about the Potency (WaGa) of the same compound?
Answer: inactive

Question: What about the Potency (C33A) of the same compound?
Answer: inactive

Question: Which results are given for `CN1C[C@H](CNC(=O)OCc2ccccc2)C[C@@H]2c3cccc4c3c(cn4C)C[C@H]21`?
Answer: Potency (TAB109): 5.62 µM (active); Potency (TAB113): 12.6 µM (active); Potency (TAB165): 10 µM (active); Potency (W2): 4.78 µM (active); max response (HaCat): -40.8%; max response (KB-3-1): -8.28%; Potency (MCC-13): inactive; Potency (MCC-26): inactive; Potency (C33A): inactive

Question: With `C[C@@H]1[C@@H](CC(C[C@H]2O[C@@H]3O[C@]4(C)CC[C@@H]5[C@H](C)CC[C@@H]([C@H]2C)[C@@]35OO4)C[S+](=O)([O-])c2ccc(COC(=O)N(C)C)cc2)O[C@@H]2O[C@]3(C)CC[C@H]4[C@H](C)CC[C@@H]1[C@@]24OO3` (some centres not stated) as the compound, how does the Potency (KB-3-1) read?
Answer: 1.32 µM (active)

Question: And the Potency (MKL-1)?
Answer: 1.18 µM (active)

Question: What about the Potency (MKL-2) of the same compound?
Answer: 0.59 µM (active)

Question: What about the Potency (UISO) of the same compound?
Answer: 526 nM (active)

Question: Which max response (KB-3-1) does the source give for `O=C(O)P(=O)(O)O` here?
Answer: -7.16%

Question: And the outcome (CRL-7250 [1])?
Answer: inactive

Question: For `CCCNCC(O)COc1ccccc1C(=O)CCc1ccccc1` (configuration not stated), which outcome (CRL-7250 [1]) is on record?
Answer: inactive

Question: `C[C@H]1O[C@@H](O[C@H]2[C@@H](O)C[C@H](O[C@H]3[C@@H](O)C[C@H](O[C@H]4CC[C@@]5(C)[C@H](CC[C@@H]6[C@@H]5CC[C@]5(C)[C@@H](C7=CC(=O)OC7)CC[C@]65O)C4)O[C@@H]3C)O[C@@H]2C)C[C@H](O)[C@@H]1O` was tested. Which Potency (CRL-7250 [2]) did it give?
Answer: 33.5 nM (active) and 48.5 nM (active)

Question: What about the Potency (HaCat) of the same compound?
Answer: 266 nM (active)

Question: And the Potency (KB-3-1)?
Answer: 73.1 nM (active) and 137 nM (active)

Question: And the max response (NIH3T3 [3])?
Answer: -6.15%

Question: What about the Potency (MCC-26) of the same compound?
Answer: 0.0422 µM (active)

Question: What about the Potency (MKL-1) of the same compound?
Answer: 0.0473 µM (active)

Question: What about the Potency (MKL-2) of the same compound?
Answer: 0.0237 µM (active)

Question: What about the Potency (WaGa) of the same compound?
Answer: 21.1 nM (active)

Question: And the Potency (C33A)?
Answer: 100 nM (active) and 89.1 nM (active)

Question: How did the outcome (CRL-7250 [1]) turn out when `O=C1NC(c2ccccc2)(c2ccccc2)C(=O)N1COP(=O)(O)O` was run?
Answer: inactive

Question: How did the max response (CRL-7250 [2]) turn out when `Cn1cc(C2=C(c3cn(C4CCN(Cc5ccccn5)CC4)c4ccccc34)C(=O)NC2=O)c2ccccc21` was run?
Answer: -3.19% and -9.47%

Question: What about the max response (HaCat) of the same compound?
Answer: -7.11%

Question: And the max response (KB-3-1)?
Answer: 7.73% and 20.1%

Question: What about the outcome (NIH3T3 [3]) of the same compound?
Answer: inactive

Question: And the Potency (MCC-13)?
Answer: inactive

Question: What about the Potency (MCC-26) of the same compound?
Answer: inactive

Question: And the Potency (MKL-1)?
Answer: inactive

Question: And the Potency (MKL-2)?
Answer: inactive

Question: What about the outcome (NIH3T3 [4]; [5]) of the same compound?
Answer: inactive

Question: What about the Potency (UISO) of the same compound?
Answer: inactive

Question: And the Potency (WaGa)?
Answer: inactive

Question: And the Potency (C33A)?
Answer: inactive

Question: `NC(=O)c1cn(Cc2c(F)cccc2F)nn1` was tested. Which outcome (CRL-7250 [1]) did it give?
Answer: inactive

Question: With `Cc1cccc(C)c1NC1=NCCCS1` as the compound, how does the Potency (TAB113) read?
Answer: inactive

Question: And the Potency (W2)?
Answer: 4.26 µM (active)

Question: And the max response (CRL-7250 [2])?
Answer: -7.18%

Question: What about the max response (HaCat) of the same compound?
Answer: -7.27%

Question: What about the max response (KB-3-1) of the same compound?
Answer: -1.86%

Question: What about the max response (NIH3T3 [3]) of the same compound?
Answer: 1%

Question: And the Potency (MCC-13)?
Answer: inactive

Question: What about the Potency (MCC-26) of the same compound?
Answer: inactive

Question: What about the Potency (MKL-1) of the same compound?
Answer: inactive

Question: And the Potency (MKL-2)?
Answer: inactive

Question: And the Potency (UISO)?
Answer: inactive

Question: What about the Potency (WaGa) of the same compound?
Answer: inactive

Question: And the Potency (C33A)?
Answer: inactive

Question: With `C[C@@H]1O[C@@H](O[C@H]2C[C@@H](O)[C@]3(CO)[C@H]4[C@H](O)C[C@]5(C)[C@@H](C6=CC(=O)OC6)CC[C@]5(O)[C@@H]4CC[C@]3(O)C2)[C@H](O)[C@H](O)[C@H]1O` as the compound, how does the Potency (CRL-7250 [2]) read?
Answer: 29.6 nM (active) and 84.1 nM (active) and 89.3 nM (active)

Question: What about the Potency (HaCat) of the same compound?
Answer: 266 nM (active) and 142 nM (active)

Question: What about the Potency (KB-3-1) of the same compound?
Answer: 52.6 nM (active) and 46.1 nM (active) and 112 nM (active)

Question: And the outcome (NIH3T3 [3])?
Answer: inactive

Question: What about the Potency (MCC-26) of the same compound?
Answer: 0.235 µM (active)

Question: What about the Potency (MKL-1) of the same compound?
Answer: 148 nM (active) and 119 nM (active)

Question: And the Potency (MKL-2)?
Answer: 0.118 µM (active)

Question: And the outcome (NIH3T3 [4]; at 17.4 µM (top of the series))?
Answer: inactive

Question: And the outcome (NIH3T3 [4]; at 44.8 µM (top of the series))?
Answer: inactive

Question: What about the Potency (UISO) of the same compound?
Answer: 83.3 nM (active) and 59.6 nM (active)

Question: What about the Potency (WaGa) of the same compound?
Answer: 66.2 nM (active) and 59.6 nM (active)

Question: What about the Potency (C33A) of the same compound?
Answer: 100 nM (active) and 126 nM (active)

Reference: PubChem BioAssay (NCATS)
